In PubChem BioAssay AID686979 (National Center for Advancing Translational Sciences (NCATS), 2013) one finds Potency and activity change, negative = growth inhibition data, which are given here for 55 compounds.

Hit rate of the full screen: of about 420,000 compounds, about 50,000 (12%) were called active. A call without a number means that no potency is given here. Roughly 26% stayed inconclusive and do not appear here. The full list was thinned out, with actives kept by preference. Unmarked numbers belong to inactive results. The call rests on the fitted dose curve; in most records, active means well fitted inhibition curve with a large enough effect; inconclusive means small, poorly fitted or top-dose-only effect; inactive means flat fitted curve, though single readings scatter.
Potency means the concentration at half of the fitted maximal effect.

The experiment can be described thus: qHTS for Inhibitors of human tyrosyl-DNA phosphodiesterase 1 (TDP1): qHTS in cells in presence of CPT. Further: nearly all actives have a fitted effect of over 55% in size. The note with it: chicken DT40 Tdp1-/-;hTDP1 cells + 20 nM CPT, ATP luminescence, 48 h; series mostly up to 46.2 µM. The essentials:
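Cell growth measured by CellTiter-Glo luminescence after a minimum 48 h, 37 C compound exposure with 20 nM CPT in Tdp1-knockout DT40 cells stably expressing hTDP1, seeded 400/well; qHTS titration format.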
As to `CCC1(C(=O)c2ccccc2)C(c2cccc([N+](=O)[O-])c2)C1(C(=O)OC)C(=O)OC` (stereo not given), the Potency was 23.1 µM (active). Same read-out and setting: the result for `Cc1noc(C)c1S(=O)(=O)N(C)C[C@H]1OCCCC[C@@H](C)Oc2ccc(NC(=O)CCCN(C)C)cc2C(=O)N([C@H](C)CO)C[C@@H]1C` reads “inactive”; that for `CSc1c(SCc2ccccc2)cnn(Cc2ccccc2)c1=O`, “inactive”; that for `NNC(=O)C1CC(O)CN1S(=O)(=O)c1ccc(Cl)cc1` (stereo not given), “inactive”. Still for that read-out and setting: next, `COC(=O)c1ccc(CN2C(=O)C(Cc3ccccc3)ON=C2c2ncccc2C)o1` (stereo not given): “inactive”; `CC(NC(=O)Nc1ccccc1)C(c1cccs1)N1CCN(c2ccccc2)CC1` (stereo not given): 13 µM (active); `COc1cc(OC)cc(C(=O)N[C@H](C(=O)Nc2nc3ccccc3[nH]2)C(C)C)c1`: 1.64 µM (active). `COc1ccccc1CN1CCC(CNC(=O)c2cnn(-c3ccccc3Cl)c2C2CCN(C(=O)OC(C)(C)C)CC2)CC1`: the Potency was 8.2 µM (active).

Turning to `COc1cccc(-c2nc(Nc3ccncc3)c3ccccc3n2)c1`, the Potency is 8.2 µM (active).

Consider `COc1cc(OC)cc(C(=O)NCCCn2ccnc2)c1`, for which the Potency entry is “inactive”.

Turning to `Cc1ccccc1OCCOc1ccc([N+](=O)[O-])cc1/C=N/n1cnnc1`, the Potency was 1.16 µM (active). The same measure, in the same setting: next, `COc1ccc(CCNC(=O)c2cnc(Cl)c(Cl)c2)cc1`: “inactive”.

With `C/C(=N\NC(=O)COc1ccc(C)cc1[N+](=O)[O-])c1ccc2c(c1)OCCO2`, the Potency entry is “inactive”.

Turning to `CCOC(=O)CSc1nnc(-c2ccco2)n1C`, the Potency result is “inactive”.

On to `COc1ccc(CN2CCC3(CCC(CNC(=O)c4ccco4)O3)CC2)cc1OC` (stereo not given), for which the activity change, negative = growth inhibition is -1.91% [at 9.04 µM].

With `Cc1cc(Nc2ccc(C(=O)N3CCCCC3)cc2)c2cccc(C)c2n1`, the Potency result is “inactive”. Still for that read-out and setting: the result for `O=C(Oc1cc(OC(=O)c2ccccc2)c2c(c1)OC(c1ccc(OC(=O)c3ccccc3)c(OC(=O)c3ccccc3)c1)[C@@H](OC(=O)c1ccccc1)C2)c1ccccc1` (stereo not given in full) reads “inactive”; that for `CC(C(=O)N1CCN(c2ccccc2F)CC1)c1ccc([N+](=O)[O-])cc1` (stereo not given), “inactive”; that for `Cn1c(=O)nc2n(-c3ccc(Br)cc3)c3cccc(Cl)c3cc-2c1=O`, “inactive”. Still for that read-out and setting: next, `COc1ccc(/C(O)=C2\C(=O)C(=O)N(Cc3ccco3)C2c2ccc(OC)cc2OC)cc1` (stereo not given): 29.1 µM (active); `Cc1ccc2nc(C)cc(N/N=C/c3ccc(F)cc3)c2c1`: “inactive”; `CC(=O)Oc1ccc2c(=O)oc(-c3ccc([N+](=O)[O-])cc3)nc2c1`: “inactive”. With `Cc1ccc(C(C(=O)NCC2CCCO2)N(C(=O)c2snc(C(N)=O)c2N)c2ccc(C(C)C)cc2)o1` (stereo not given), the Potency is 23.1 µM (active). Consider `CCOc1ccc(S(=O)(=O)N(CC(=O)O)c2ccccc2)cc1`, for which the Potency entry is “inactive”.

Regarding `CC(C)(C)c1nnc(N/N=C/c2ccc(O)cc2)n(N)c1=O`, the Potency entry was “inactive”.

With `CC(C)N(C(=O)[C@H]1C[C@H](CC(=O)NC(C)(C)C)C(=O)N2CCc3c([nH]c4ccc(Cl)cc34)[C@]12C)C(C)C`, the Potency was 7.31 µM (active). On the same count and under the same terms, next, `O=C(Nc1ccc(S(=O)(=O)N2CCCCC2)cc1)c1cnccn1`: “inactive”; `Cc1ccccc1CNC(=O)C1CCCN(S(=O)(=O)N(C)c2ccc(F)cc2)C1` (stereo not given): 23.1 µM (active). Regarding `Cn1c(=O)c(=O)n(C)c2cc(NC(=O)c3ccccc3Br)ccc21`, the Potency result is “inactive”. Still for that read-out and setting: next, `Cc1ccc2nc(N(CCN(C)C)C(=O)C3=COCCO3)sc2c1`: “inactive”; `CCCSc1nsc(N)n1`: “inactive”; `N#C/C(=C\c1cccnc1)C(=O)Nc1ccc(SC(F)F)cc1`: “inactive”.

For `CCOC(=O)c1nc(C)n(-c2ccc(Cl)cc2Cl)n1`, the Potency entry is “inactive”.

Turning to `O=C1/C(=C/c2cccs2)SC(=S)N1C1CCS(=O)(=O)C1` (stereo not given), the Potency was 14.6 µM (active). For `Cc1cccc(CSc2nc3ccncc3n2Cc2ccc(C(=O)O)cc2)c1`, the Potency entry was “inactive”. As to `CCC1S/C(=N/N=C/c2ccco2)NC1=O` (stereo not given), the Potency result is “inactive”. As to `Cc1[nH]n(-c2cccc(Cl)c2)c(=O)c1-c1ccc(Cl)cc1`, the Potency was 16.4 µM (active). On the same count and under the same terms, the result for `C=CCNC(=O)COc1coc(CN2CCN(Cc3ccccc3)CC2)cc1=O` reads “inactive”. Still for that read-out and setting: the result for `Cn1cc(/C=C/c2nc3ccccc3c(=O)n2-c2cccc([N+](=O)[O-])c2)c2ccccc21` reads “inactive”; that for `COC(=O)c1sc(C(F)(F)F)c(-c2ccccc2)c1S(=O)(=O)N(C)C`, “inactive”; that for `FC(F)(F)c1nnc2c3ccccc3c(Cl)nn12`, 5.17 µM (active). On the same count and under the same terms, next, `COc1cc(C(=O)Nn2c(O)c(C3=c4ccccc4=NC3=O)sc2=S)ccc1O`: “inactive”. Take `Cn1c(SCC(=O)Nc2ccc(N3CCOCC3)cc2)nnc1C(F)(F)F`: the Potency entry is “inactive”.

Regarding `COc1cccc(-n2c(=O)c3c(C)c(C(=O)N(C)C)sc3n(CC(=O)NCCc3ccc(OC)c(OC)c3)c2=O)c1`, the Potency result is “inactive”. Same read-out and setting: the result for `O=C(Nc1ccccc1Cl)Nc1cccc2cccnc12` reads “inactive”. Still for that read-out and setting: the result for `COc1cccc(NC(=O)Cn2c3ccc(F)cc3c3nc4n(c(=O)c32)CCS4)c1` reads “inactive”. On the same count and under the same terms, the result for `CCOC(=O)C1CCN(C(=O)Nc2cccc(OC)c2)CC1` reads “inactive”. Take `Cn1nccc1CNC(=O)c1ccnn1C`: the Potency result was “inactive”.

Take `COc1ccc(CCN2CC(C(=O)NCCN3CCNC3=O)CCC2=O)cc1` (stereo not given): the Potency entry was “inactive”.

As to `Cc1ccc2c(Cl)c(C(=O)Nc3nn[nH]n3)sc2c1`, the Potency entry is “inactive”. `Cc1ccc(S(=O)(=O)Nc2ccc3ncccc3c2)cc1`: the Potency is 10.3 µM (active). For the compound `Cc1cc(C)cc(NC(=O)CCCc2nc(-c3ccccc3Cl)no2)c1`, the Potency result is “inactive”.

Turning to `Cn1c(=O)n(CCc2ccccc2)c(=O)c2c1nc1n2CCCN1c1ccccc1`, the Potency entry is “inactive”. Same read-out and setting: next, `COc1ccccc1C(=O)CSc1cccc[n+]1[O-]`: “inactive”.

In the case of `CCc1cccc(NC(=O)CCNS(=O)(=O)c2cccc3nonc23)c1`, the Potency entry was “inactive”.
